Inconclusive results are not listed. The source made the active and inactive calls. Calls come from the whole dose curve; as a rule, active = well fitted curve in the direction sought with a large enough effect; inconclusive = small, poorly fitted or top-dose-only effect, or another doubt; inactive = no such curve, though single readings can be large; an effect the other way counts as inactive or inconclusive.
Legend:
[1] = target: Dual specificity protein kinase CLK4 (Homo sapiens) (UniProt Q9HAZ1); test: qHTS Assay for Inhibitors of CDC-like Kinase 4 (ADP-FP Assay) (AID 1795);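 note: recombinant human CLK4 phosphorylating RS repeat peptide at 1 µM ATP; % is set by controls: 0 for no effect and ±100 for the full control effect; nearly all actives have a fitted effect of over 60% in size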
In short: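 Clk4 6.25 nM; RS peptide 100 uM; ATP 1 uM; 25 mM Tris pH 7.5, 10 mM MgCl2; 1 h reaction. ADP detected via antibody/orange tracer FP displacement; TG003 positive control.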

[2] = Viability counterscreen for antagonist of constitutive androstane receptor (CAR) against the NCATS DSHEA and TCM libraries (AID 1794837);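 note: compound exposure lasted 24 h before viability reading; 0% is about no effect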
In short: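 Cells: HepG2 line carrying CYP2B6 reporter and hCAR, seeded and attached 5 h. Then pin-transferred test substances plus agonist CITCO at 48 uM final; 24 h incubation; fluorogenic viability reagent, 1 h.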

[3] = Viability counterscreen for agonist of constitutive androstane receptor (CAR) against the NCATS DSHEA and TCM libraries (AID 1794838);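 note: HepG2 cells with CYP2B6 reporter and hCAR plus 0.75 µM PK11195 antagonist; 0% is about no effect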
In short: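 Cell health was measured as CellTiter-Fluor signal in HepG2-CYP2B6-hCAR cells treated for 24 h with substances alongside the hCAR antagonist PK11195 (0.75 uM final).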

[4] = HepG2 viability counterscreen (readout 2: ATP content) against the NCATS DSHEA and TCM libraries (AID 1794840); note: 0% is about no effect
In short: (§1)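 Same wells read twice: first fluorescence from cleaved GF-AFC substrate (25 uM final, 30 min, 37C) for live-cell protease, then CellTiter-Glo luminescence after 30 min at room temperature for ATP. HepG2 cells were exposed ~24 h to substances.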

[5] = HepG2 viability counterscreen (readout 1: protease activity) against the NCATS DSHEA and TCM libraries (AID 1794841);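 note: cells exposed to compounds for about 24 h before the protease read; 0% is about no effect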
In short: as §1

[6] = target: Cytochrome P450 2D6 (Homo sapiens) (UniProt P10635); test: qHTS for inhibitors of CYP2D6 against the NCATS DSHEA and TCM libraries (AID 1919972); note: potency is the fitted concentration of half-maximal effect; for activity change, negative = inhibition: % is set by controls: 0 for no effect and ±100 for the full control effect
In short: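 CYP2D6 enzyme with pro-luciferin substrate in manufacturer buffer (typically 100 mM KPO4), preincubated 15 min RT with substances (most at 19.5 nM upward); NADPH regeneration system (1x) started 30–45 min RT reaction; P450-Glo luminescence read after 30 min; quinidine as intraplate control.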

[7] = KB-3-1 P-gp reporter qHTS against the NCATS DSHEA and TCM libraries (AID 1919975); note: 0% is about no effect
In short: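 KB-3-1 parental line, 1536-well qHTS: cells seeded, ~4 h attachment, pintool compound addition, ~72 h at 37C, then CellTiter-Glo, 30 min RT, luminescence. Concentration-response format.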

[8] = qHTS Counterscreen for compound interference against the NCATS DSHEA and TCM libraries (AID 1919978); conditions: firefly luciferase detection reagent interference, luminescence;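 note: compounds preincubated with 1 µM D-luciferin or buffer before detection reagent; % of control where 0% means no effect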
In short: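 Compounds, titrated from 19.5 nM to 39.8 uM final, were pinned onto 1 uM D-luciferin or plain 100 mM potassium phosphate. After 15 min at room temperature, luciferin detection reagent was added for 30 min before the luminescence read.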

[9] = Dual reporter qHTS for agonist of Pregnane X Receptor (hPXR) against the NCATS DSHEA and TCM libraries: Fluorescence readout (AID 1920058); note: 0% is about no effect
In short: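 Viability readout (CellTiter-Fluor, 405/540 nm, 1 h) from agonist-mode PXR dual reporter in hPXR-Luc HepG2 cells. Substances ~24 h, 37 °C, 5% CO2; rifampicin reference, tetraoctyl ammonium bromide cytotoxic control.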

[10] = Dual reporter qHTS for antagonist of Pregnane X Receptor (hPXR) against the NCATS DSHEA and TCM libraries: Fluorescence Readout (AID 1920061); note: 0% is about no effect
In short: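 Rifampicin-stimulated (2 uM final) hPXR-luciferase HepG2 cells were treated for 24 h with DSNP/TCM substances. Viability came from CellTiter-Fluor fluorescence, reporter activity from ONE-Glo luminescence.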

[11] = target: Phospholipid hydroperoxide glutathione peroxidase GPX4 (Homo sapiens) (UniProt P36969); test: Primary qHTS Assay for Inhibitors of Recombinant Selenoprotein Glutathione Peroxidase 4 (GPX4) (AID 1845192); conditions: outcome: dose series up to 50 µM unless noted; note: nearly all actives have a fitted effect of over 65% in size; for activity change, negative = inhibition: % is set by controls: 0 for no effect and ±100 for the full control effect
In short: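 Steps: GPX4 plus compound, 30 min RT; add GR/GSH/NADPH master mix; start with cumene hydroperoxide; read 340/450 nm fluorescence at 0 and 15 min. Finals were 200 nM GPX4, 1 mM GSH, 0.5 mM CHP, 0.5 mM NADPH, 100 nM GR.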

AS120 = test: qHTS profiling for inhibitors of Plasmodium falciparum proliferation (AID 504749);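 note: 0% = DMSO vehicle and full inhibition = artemisinin control; nearly all actives have a fitted effect of over 60% in size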; conditions: P. falciparum in erythrocytes, SYBR Green DNA, 72 h; series mostly up to 28.7 µM
In short: (§2)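 Each compound contacts P. falciparum-infected red blood cells for 72 h at 37 C; lysis buffer (Tris, EDTA, saponin, Triton X, SYBR Green I) is added and fluorescence measured next morning; values normalized to controls.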

ATS189 = test: as above; conditions: P. falciparum in erythrocytes, SYBR Green DNA, 72 h; series mostly up to 12.8 µM
In short: as §2

CP191 = test: as above; conditions: P. falciparum in erythrocytes, SYBR Green DNA, 72 h; series mostly up to 12.8 µM
In short: as §2

CP192 = test: as above; conditions: P. falciparum in erythrocytes, SYBR Green DNA, 72 h; series mostly up to 28.7 µM
In short: as §2

CP203 = test: as above; conditions: P. falciparum in erythrocytes, SYBR Green DNA, 72 h; series mostly up to 12.8 µM
In short: as §2

CP291 = test: as above; conditions: P. falciparum in erythrocytes, SYBR Green DNA, 72 h; series mostly up to 12.8 µM
In short: as §2

DFO2036 = test: as above; conditions: P. falciparum in erythrocytes, SYBR Green DNA, 72 h; series mostly up to 12.8 µM
In short: as §2

TAB113 = test: as above; conditions: P. falciparum in erythrocytes, SYBR Green DNA, 72 h; series mostly up to 12.8 µM
In short: as §2

[12] = target: Cytochrome P450 2C9 (Homo sapiens) (UniProt P11712); test: qHTS Assay for Inhibitors and Substrates of Cytochrome P450 2C9 (AID 883); note: nearly all actives have a fitted effect of over 60% in size; note: potency is the fitted concentration of half-maximal effect; for activity change, negative = inhibition: % is set by controls: 0 for no effect and ±100 for the full control effect
In short: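 Signal: luciferase luminescence reporting luciferin produced by CYP2C9. Conditions: 10nM enzyme, Luciferin-H 100uM at KM, 25mM KPO4, 37C, 60 min NADPH-driven reaction. Reference: 57uM sulphaphenazole as 100% inhibition.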

Sequence of Cytochrome P450 2D6 (Homo sapiens) (P10635 whole entry, looked up): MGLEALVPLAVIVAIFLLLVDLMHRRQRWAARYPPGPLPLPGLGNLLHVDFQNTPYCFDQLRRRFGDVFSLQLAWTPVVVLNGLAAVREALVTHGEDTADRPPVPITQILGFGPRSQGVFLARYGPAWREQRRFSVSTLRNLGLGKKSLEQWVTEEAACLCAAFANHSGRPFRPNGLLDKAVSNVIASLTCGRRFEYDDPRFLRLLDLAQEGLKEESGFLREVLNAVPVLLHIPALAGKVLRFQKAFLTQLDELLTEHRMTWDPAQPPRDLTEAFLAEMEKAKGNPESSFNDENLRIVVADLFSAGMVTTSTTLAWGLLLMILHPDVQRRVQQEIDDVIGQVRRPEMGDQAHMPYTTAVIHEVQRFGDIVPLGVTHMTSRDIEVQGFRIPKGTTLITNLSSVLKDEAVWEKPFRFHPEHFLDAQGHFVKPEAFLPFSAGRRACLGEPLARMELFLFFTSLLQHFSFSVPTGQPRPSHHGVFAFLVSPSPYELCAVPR
Sequence of Dual specificity protein kinase CLK4 (Homo sapiens) (Q9HAZ1 whole entry, looked up): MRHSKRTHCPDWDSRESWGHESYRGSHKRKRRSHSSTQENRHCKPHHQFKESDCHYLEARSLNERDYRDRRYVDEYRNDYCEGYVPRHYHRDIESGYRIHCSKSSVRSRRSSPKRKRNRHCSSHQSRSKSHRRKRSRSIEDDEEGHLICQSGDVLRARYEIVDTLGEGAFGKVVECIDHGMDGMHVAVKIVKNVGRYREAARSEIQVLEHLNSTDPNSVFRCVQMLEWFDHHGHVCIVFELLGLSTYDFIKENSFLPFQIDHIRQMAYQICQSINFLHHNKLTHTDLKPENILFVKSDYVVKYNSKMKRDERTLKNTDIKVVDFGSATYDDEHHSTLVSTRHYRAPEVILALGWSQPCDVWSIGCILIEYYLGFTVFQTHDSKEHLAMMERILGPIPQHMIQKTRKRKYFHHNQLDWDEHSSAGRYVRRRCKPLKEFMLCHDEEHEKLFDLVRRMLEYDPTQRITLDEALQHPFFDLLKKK
Sequence of Phospholipid hydroperoxide glutathione peroxidase GPX4 (Homo sapiens) (P36969 whole entry, looked up): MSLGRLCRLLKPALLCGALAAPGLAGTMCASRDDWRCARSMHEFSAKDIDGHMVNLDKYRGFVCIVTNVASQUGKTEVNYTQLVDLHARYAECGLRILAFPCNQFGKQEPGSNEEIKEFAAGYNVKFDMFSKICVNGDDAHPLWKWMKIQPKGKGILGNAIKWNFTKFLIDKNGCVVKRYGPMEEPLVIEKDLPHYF
Sequence of Cytochrome P450 2C9 (Homo sapiens) (P11712 whole entry, looked up): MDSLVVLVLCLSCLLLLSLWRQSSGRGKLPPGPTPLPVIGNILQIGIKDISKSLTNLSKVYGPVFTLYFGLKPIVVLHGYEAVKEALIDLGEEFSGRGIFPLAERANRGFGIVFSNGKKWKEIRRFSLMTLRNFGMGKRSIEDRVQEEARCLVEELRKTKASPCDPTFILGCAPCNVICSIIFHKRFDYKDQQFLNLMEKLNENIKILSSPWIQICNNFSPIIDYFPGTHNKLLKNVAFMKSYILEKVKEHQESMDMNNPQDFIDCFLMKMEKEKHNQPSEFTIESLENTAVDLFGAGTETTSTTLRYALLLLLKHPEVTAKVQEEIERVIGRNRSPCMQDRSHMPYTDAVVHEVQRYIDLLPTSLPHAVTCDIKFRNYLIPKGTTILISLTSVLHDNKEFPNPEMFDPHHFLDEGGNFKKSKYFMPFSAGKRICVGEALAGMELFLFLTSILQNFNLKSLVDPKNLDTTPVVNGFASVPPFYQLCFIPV

COc1ncc2nc(-c3cccs3)c(=O)n(C)c2n1
inactive: Potency [1]

COc1ccccc1CNc1cc(-c2cccc(C#N)c2)ncn1
inactive: Potency [1]

C=C[C@](C)(O)CCC=C(C)C
inactive: outcome [2] | outcome [3] | outcome [4] | outcome [5] | Potency [6] | outcome [7] | max response [8] -3.94% | outcome [9] | outcome [10]

COc1ccccc1CNc1ncnc2ccc(-c3cccc(C#N)c3)cc12
inactive: Potency [1]

C[C@@H]1CCC[C@H](C)N1NC(=O)c1ccc(Cl)c(S(N)(=O)=O)c1
inactive: outcome [11] | Potency (AS120) | Potency (ATS189) | Potency (CP191) | Potency (CP192) | Potency (CP203) | Potency (CP291) | Potency (DFO2036) | Potency (TAB113)

FC(F)(F)c1ccccc1-c1ccc2ncnc(NCc3cccs3)c2c1
inactive: Potency [1]

Cc1cnc(CNc2ncnc3ccc(-c4ccccc4C(F)(F)F)cc23)cn1
inactive: Potency [1]

O=c1cc(-c2ccc(O)cc2)oc2cc(O[C@H]3OC(CO)C(O)C(O)C3O)cc(O)c12 (some centres undefined)
inactive: outcome [2] | outcome [3] | outcome [4] | outcome [5] | Potency [6] | outcome [7] | max response [8] -0.179% | outcome [9] | outcome [10]

CN1CCN(c2ccnc(-c3ccc(N(C)C)cc3)n2)CC1
inactive: Potency [1]

COC(=O)C1=CO[C@@H](C)[C@H]2CN3CCc4c([nH]c5ccccc45)[C@@H]3C[C@H]12
active: Potency [6] 39.8 nM
inactive: outcome [2] | outcome [3] | outcome [4] | outcome [5] | outcome [7] | max response [8] -2.56% | outcome [9] | outcome [10]

CC1(C)SC2C(NC(=O)Cc3ccccc3)C(=O)N2C1C(=O)O (centres undefined)
inactive: outcome [11]

O=C(/C=C/c1ccc(O)c(O)c1)OC(Cc1ccc(O)c(O)c1)C(=O)O (centres undefined)
inactive: outcome [2] | outcome [3] | outcome [4] | outcome [5] | Potency [6] | outcome [7] | max response [8] -4.37% | outcome [9] | outcome [10]

CC(C)(S)[C@H](N)C(=O)O
inactive: outcome [11] inactive [at 4.52 µM]

CN1C(CC(=O)c2ccccc2)CCCC1CC(O)c1ccccc1 (centres undefined)
inactive: outcome [11]

O=C(Cc1cccs1)NC1C(=O)N2C(C(=O)[O-])=C(C[n+]3ccccc3)CSC12 (centres undefined)
inactive: outcome [11] | Potency (AS120) | Potency (ATS189) | Potency (CP191) | Potency (CP192) | Potency (CP203) | Potency (CP291) | Potency (DFO2036) | Potency (TAB113)

C[N+](C)(C)CC(O)CC(=O)O (centres undefined)
inactive: outcome [11] | Potency (AS120) | Potency (ATS189) | Potency (CP191) | Potency (CP192) | Potency (CP203) | Potency (CP291) | Potency (DFO2036) | Potency (TAB113)

COCCn1c(=O)c(C)nc2cnc(Nc3ccccc3)nc21
inactive: Potency [1]

C=C(C)[C@H]1CC=C(C)C(=O)C1
inactive: outcome [2] | outcome [3] | outcome [4] | outcome [5] | Potency [6] | outcome [7] | max response [8] 1.32% | outcome [9] | outcome [10]

N#CCCn1c(=O)cnc2cnc(N3CCNCC3)nc21
inactive: Potency [12]

CN1[C@@H]2CC[C@H]1CC(OC(=O)[C@@H](O)c1ccccc1)C2 (some centres undefined)
inactive: Potency (AS120) | Potency (ATS189) | Potency (CP191) | Potency (CP192) | Potency (CP203) | Potency (CP291) | Potency (DFO2036) | Potency (TAB113)

CN1CCCC[C@@H]1CCN1c2ccccc2Sc2ccc(S(C)=O)cc21 (some centres undefined)
inactive: Potency (AS120) | Potency (ATS189) | Potency (CP191) | Potency (CP192) | Potency (CP203) | Potency (CP291) | Potency (DFO2036) | Potency (TAB113)

O=c1cnc2cnc(N3CCOCC3)nc2n1C[C@H]1CCCO1
inactive: Potency [12]

N#CCCn1c(=O)c(-c2ccc(Cl)cc2)nc2cnc(Oc3cccc(Cl)c3)nc21
inactive: Potency [12]

COCC(=O)N1CCC2(CCN(Cc3ccncc3)CC2)CC1
active: Potency [12] 398 nM

COCC(=O)N1CCC2(CC1)CN(Cc1nccs1)C2
inactive: Potency [12]

Cc1cccc(CNc2cc(-c3cccc(NS(C)(=O)=O)c3)ncn2)c1
inactive: activity change, negative = inhibition [12] 33.9% [at 2.29 µM]
